HTT aggregate – mutant huntingtin aggregation inhibition | PC12 HttQ103-GFP aggregates, Acumen cytometry, 40 h | Potency, µM (top dose mostly 46.1 µM), without a hit: at the highest dose activity change, negative = inhibition, hits mostly inhibitors | 220,000 tested, 1.1% active | AID 1688; further: on the % scale 0 is the no-effect control and ±100 the full control effect; nearly all actives have a fitted effect of over 60% in size
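PC12 cells stably carrying ecdysone-inducible HTT exon 1 Q103–GFP were induced with tebufenozide (100 nM final) and treated with library compounds in titration. GFP aggregates in lysates were counted by laser scanning cytometry.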
HepG2 tox-1 – HepG2 cytotoxicity, counter-screen for TGF-b inhibitors | HepG2 CAGA-GFP viability, ATP luminescence, 18 h | Potency, µM (highest dose often 46.1 µM), for inactives: at the highest dose activity change, negative = cytotoxicity, usual class: cytotoxic | 410,000 tested, 0.76% active | AID 588856
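CellTiter-Glo luminescence gave cytotoxicity after 18 hours at 37 degrees C. The cells were HepG2 CAGA-GFP in 1% FBS DMEM, stimulated with 500 pg/mL TGF-beta after compound addition. %Activity was normalised to no-cell wells (complete cell-killing) and DMSO (no toxicity), and curves were fitted and classified.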
ATXN2 expr inh – inhibitors of ATXN2 expression | Potency, µM (series often up to 57 µM), inactives show top-dose activity change, negative = inhibition, most hits filed as inhibitors | HEK-293 ATXN2-luciferase reporter, luminescence, 24 h | 360,000 tested, 0.72% active; further: on the % scale 0 is the no-effect control and ±100 the full control effect; nearly all actives have a fitted effect of over 55% in size
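qHTS (up to 57 uM final) was run with 24 h compound exposure of reporter cells at 37 °C. Each well was multiplexed: SteadyGlo luminescence measured ATXN2-luciferase expression after a fluorogenic Gly-Phe-AFC viability readout (25 uM final).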
TGFb inhibitor – TGF-b pathway inhibition. Potency, µM (highest dose often 46.1 µM), for inactives: top-dose activity, negative = inhibition, most hits filed as inhibitors. 410,000 tested, 1.2% active. HepG2 CAGA-GFP TGF-b/SMAD3 reporter, GFP fluorescence, 18 h; TGF-beta stimulated, 500 pg/mL final; further: on the % scale 0 is the no-effect control and ±100 the full control effect; nearly all actives have a fitted effect of over 65% in size
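Read-out: total well GFP (ex488/em500-530) summed from mean per-cell fluorescence. Cells: HEPG2 CAGA-GFP, 1% FBS DMEM, 18 h at 37 degrees C with 500 pg/mL final TGF-beta. Unstimulated wells served as the full-inhibition control; stimulated DMSO wells = 0%.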
HTT ATP protect – protects HTT-Q103 PC12 cells, measured by ATP. PC12 HTT-Q103 induced, cytoprotection, ATP luminescence, 40 h. Potency, µM (series often up to 56.4 µM), without a hit: cytoprotection (ATP increase), usual class: activators. 230,000 tested, 0.14% active. AID 1471; further: % of control where 0% means no effect; nearly all actives have a fitted effect of over 45% in size
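PC12 cells with ecdysone-inducible HTT exon 1 Q103-GFP, induced with 100 nM tebufenozide and co-treated with library compounds in a dose series (1536-well, 1500 cells/well). Cytoprotection read as ATP content by ATPlite luminescence.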
ATXN viability – reduces viability in counter-screen for ATXN expression inhibitors; S2 cells (HEK-293 line with an ATXN2-luciferase reporter) viability, CellTiter-Fluor protease fluorescence, 24 h; Potency, µM (series often up to 56.7 µM), most hits filed as cytotoxic; 400,000 tested, 0.49% active; AID 651635; further: nearly all actives have a fitted effect of over 40% in size
TGFb CAGA inh – confirmation of TGF-b signaling inhibitors in HepG2 reporter cells; shares compounds with TGFb inhibitor; HepG2 CAGA-GFP TGF-b reporter, GFP fluorescence, 18 h; cells stimulated with TGF-beta, 500 pg/mL; Potency, µM (top dose mostly 46.1 µM), without a hit: top-dose activity, negative = inhibition, hits mostly inhibitors; 1,600 tested, 63% active; further: on the % scale 0 is the no-effect control and ±100 the full control effect; nearly all actives have a fitted effect of over 65% in size
HepG2 tox-2 – HepG2 cytotoxicity, TGF-b inhibitor counterscreen. HepG2 CAGA-GFP viability, ATP luminescence, 18 h; cells stimulated with TGF-beta, 500 pg/mL. shares compounds with TGFb inhibitor. 1,600 tested, 27% active. Potency, µM (highest dose often 46.1 µM), for inactives: at the highest dose activity, negative = cytotoxicity, hits mostly inhibitors; further: on the % scale 0 is the no-effect control and ±100 the full control effect; nearly all actives have a fitted effect of over 70% in size
CCL64 TGFb inh – TGF-b inhibition, CCL64 orthogonal assay | shares compounds with TGFb inhibitor | CCL64 CAGA-GFP reporter, TGF-b stimulated, GFP fluorescence, 18 h | Potency, µM (top dose mostly 46.1 µM), inactives show at the top dose activity, negative = inhibition, usual class: inhibitors | 1,600 tested, 41% active; further: nearly all actives have a fitted effect of over 65% in size
COP TGFb inh – TGF-b inhibition validated with COP promoter | shares compounds with TGFb inhibitor | 1,600 tested, 3% active | HepG2 COP-GFP TGF-b reporter, GFP fluorescence, 18 h; cells stimulated by added recombinant TGF-beta | Potency, µM (doses to about 46.1 µM), inactives show at the highest dose activity, negative = inhibition, hits mostly inhibitors; further: nearly all actives have a fitted effect of over 70% in size
* hit, by the source's call; i = inactive; ? = inconclusive; / = not tested or not shown; [ ] = another dose, or the depositor's remark. A selection: hits, their analogues and other compounds. The true share with any hit is near 2.8%. The call rests on the fitted dose curve; in most records, active means well fitted curve in the direction sought with a large enough effect; inconclusive means small, poorly fitted or top-dose-only effect, or another doubt; inactive means no such curve, though single readings can be large; an effect the other way counts as inactive or inconclusive. Potency means the concentration at half of the fitted maximal effect.

SMILES	HTT aggregate	HepG2 tox-1	ATXN2 expr inh	TGFb inhibitor	HTT ATP protect	ATXN viability	TGFb CAGA inh	HepG2 tox-2	CCL64 TGFb inh	COP TGFb inh
CC[C@]12c3[nH]c4ccc(Cl)cc4c3CCN1C(=O)[C@@H](CC(=O)NCC13CC4CC(CC(C4)C1)C3)C[C@@H]2C(=O)N1CCN(C(=O)c2ccco2)CC1	/	-2%	25µM*	13µM*	/	?	12µM*	?	?	67%
Cc1cc(SCC(N)=O)nc(SCC(=O)c2ccccc2)n1	-8%	-18%	2%	8%	-1%[10 µM]	?	/	/	/	/
COc1ccc(C2Nc3ccccc3C(=O)N2Cc2ccco2)cc1 (stereo unspecified)	/	10%	/	-4%	/	/	/	/	/	/
O=C(NCC1CC1)c1ccc(Nc2nc3ccc(Br)cc3[nH]2)cc1	-32%	-27%	-20%	10µM*	-14%	?	?	?	?	52%
Cc1ccc(C)c(CN2C[C@H](Sc3nc4ccccc4[nH]3)C[C@H]2C(=O)N2CCCN(C)CC2)c1	/	/	/	/	/	i	/	/	/	/
Cc1ccc(C(=O)Nc2ccc3ncccc3c2)cc1	/	-16%	-37%	0%	/	?	/	/	/	/
Cc1onc(-c2ccccc2Cl)c1C(=O)Nc1cccc(-c2cn3cccnc3n2)c1	-17%	0%	-10%	?	3%	i	?	8%	-29%	1%
Cc1c(/C=N\NC(=O)C2COc3ccccc3O2)c2ccccc2n1C (stereo unspecified)	?	-2%	14%	8.9µM*	-67%[10 µM]	?	5.8µM*	-13%	6.5µM*	-5%
COC(=O)c1ccc(C(=O)OC)c(NC(=O)CSc2cccc[n+]2[O-])c1	1%	6.3µM*	1µM*	3.5µM*	-27%	1.3µM*	-15%	6%	-8%	11%
O=C(NCc1cccnc1)c1cc(Sc2cccc(Cl)c2)nc2ccccc12	-5%	-14%	-19%	11µM*	8%[10 µM]	i	?	-29%	?	27%
CC(=NNC(=S)Nc1ccccc1)c1ccccn1	/	-38%	/	?	/	?	/	/	/	/
Cc1cc(NC(=O)CS(=O)(=O)c2cn(Cc3cccc(Cl)c3)c3ccccc23)no1	/	4%	0%	18µM*	/	?	12µM*	-11%	-23%	21%
CCCCC(=O)NC(c1ccco1)c1cc(Cl)c2cccnc2c1O (stereo unspecified)	-2%[9.22 µM]	-5%	?	?	14%[10 µM]	/	/	/	/	/
O=S(=O)(c1ccc2ccccc2c1)N1CCN(C2Cc3ccccc3C2)CC1	-13%	-15%	-12%	5µM*	5%[10 µM]	i	-23%	5%	11%	1%
C=C(C(=O)C(C)(C)O)C(O)c1ccc([N+](=O)[O-])cc1 (stereo unspecified)	/	/	/	/	41%	/	/	/	/	/
O=C(c1cc(-c2ccccc2Cl)nc2ccc(Br)cc12)N1CCN(c2ccccn2)CC1	/	-27%	?	?	/	?	-30%	?	?	11%
CCSc1ccccc1C(=O)n1nnc2ccccc21	?	-30%	-7%	11µM*	5%[0.074 µM]	i	5.8µM*	?	?	2%
COc1cccc(-n2c(SC)nnc2C2CCN(Cc3cccc(OC)c3O)CC2)c1	/	/	/	/	/	i	/	/	/	/
Oc1ccc(C[C@H]2CNC(=S)N2CC2CCCN2C[C@H](Cc2ccc(O)cc2)N2C[C@H](Cc3ccc(O)cc3)N(CC3CCCCC3)C2=S)cc1 (stereo partly specified)	/	-23%	0%	10µM*	/	?	5.2µM*	12µM*	5.8µM*	?
COC(=O)c1ccc(NC(=O)COc2ccccc2C(=O)Nc2ccccc2)cc1	/	-5%	/	5%	/	/	/	/	/	/
O=C(Nc1cccc(NC(=O)c2ccc([N+](=O)[O-])o2)c1)c1ccco1	/	11µM*	-26%	4µM*	/	?	6.5µM*	?	16µM*	?
CN(C(=S)NC(=O)c1ccccc1Br)C1CCCCC1	26%	-23%	-13%	?	-16%	i	-20%	-13%	9%	2%
Cc1ccc(-c2ccc3c(c2)O[C@H](CN(C)C(=O)Nc2ccc(C(F)(F)F)cc2)[C@H](C)CN([C@H](C)CO)S3(=O)=O)cc1	/	-14%	0%	22µM*	/	?	18µM*	?	?	47%
O=C(C(=O)c1cc(Br)ccc1O)c1cc(Br)ccc1O	/	-35%	?	6.3µM*	/	?	6.5µM*	12µM*	4.6µM*	81%
O=C(NC(=S)Nc1ccc(Br)c(Cl)c1)C1CC1	/	-35%	12%	1.6µM*	/	i	0.82µM*	2.1µM*	?	35%

Screening results deposited in PubChem by National Center for Advancing Translational Sciences (NCATS).
